Here are results for 90 compounds from PubChem BioAssay AID1671463 (Sanford-Burnham Center for Chemical Genomics, 2021).

Structures are written as SMILES. Out of some 370,000 compounds screened, about 520 (0.14%) were called active. The sample as a whole holds a higher share of actives than the screen did. A number with no mark means an inactive call. No stated cut-off is given here; in the data, active means activation above about 40%; inactive means the rest.

Sequence of Atrial natriuretic peptide receptor 1 (Homo sapiens) (P16066 whole entry, looked up): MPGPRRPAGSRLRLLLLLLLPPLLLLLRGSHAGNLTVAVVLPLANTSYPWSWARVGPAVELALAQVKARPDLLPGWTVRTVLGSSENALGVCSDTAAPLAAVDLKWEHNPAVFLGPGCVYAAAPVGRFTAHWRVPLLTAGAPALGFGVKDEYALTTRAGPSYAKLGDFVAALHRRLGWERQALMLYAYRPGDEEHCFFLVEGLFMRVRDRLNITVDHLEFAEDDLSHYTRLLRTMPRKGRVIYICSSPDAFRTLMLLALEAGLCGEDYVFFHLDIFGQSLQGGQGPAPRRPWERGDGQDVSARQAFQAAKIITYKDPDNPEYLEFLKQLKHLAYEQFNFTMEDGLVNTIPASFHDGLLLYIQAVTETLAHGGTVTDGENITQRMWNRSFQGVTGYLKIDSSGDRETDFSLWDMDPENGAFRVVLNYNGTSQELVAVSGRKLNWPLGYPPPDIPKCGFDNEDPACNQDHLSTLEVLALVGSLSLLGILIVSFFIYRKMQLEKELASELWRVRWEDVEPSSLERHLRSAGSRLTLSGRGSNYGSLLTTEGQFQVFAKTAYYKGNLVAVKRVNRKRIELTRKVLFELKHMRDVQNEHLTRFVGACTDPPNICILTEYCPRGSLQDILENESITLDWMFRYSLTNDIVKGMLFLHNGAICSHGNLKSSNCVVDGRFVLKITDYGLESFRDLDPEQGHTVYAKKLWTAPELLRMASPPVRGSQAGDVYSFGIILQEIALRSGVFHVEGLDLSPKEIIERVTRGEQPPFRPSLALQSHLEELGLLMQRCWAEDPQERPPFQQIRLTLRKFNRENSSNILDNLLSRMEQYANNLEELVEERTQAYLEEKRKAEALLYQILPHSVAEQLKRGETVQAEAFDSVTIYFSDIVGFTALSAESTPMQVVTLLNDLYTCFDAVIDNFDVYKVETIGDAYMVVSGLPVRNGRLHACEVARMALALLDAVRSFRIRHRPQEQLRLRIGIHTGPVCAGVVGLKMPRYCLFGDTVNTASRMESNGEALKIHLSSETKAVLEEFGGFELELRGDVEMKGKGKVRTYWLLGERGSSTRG

This assay addresses Atrial natriuretic peptide receptor 1 (Homo sapiens) (UniProt P16066). Kind of assay: GC-A stimulated cGMP production enhancers – HEK293 GC-A cells, cGMP TR-FRET, EC30 ANP, primary screen (AID 1671463). To be noted: at 10 µM, active compounds read high, 0% at EC30 ANP, 100% saturating ANP. In general terms: Time-resolved FRET reads energy transfer from a long-lived donor to a nearby acceptor.
On to `COc1cc2c(cc1OC)/C(=C/C(=O)c1ccc(NC(C)=O)cc1)NCC2`, for which the activation is 6.02%.
The same measure for `CC1CCC(N2CC(=O)N(Cc3ccc4c(c3)OCO4)C(c3ccc(F)cc3)C2=O)CC1` (stereo not given): -15.6%.
In the case of `C=CCOc1ccc(/C=C2/C(=O)ON=C2C)cc1OCC` it was 41% (active); in that of `Cc1ccc(S(=O)(=O)CC(=O)NC(C)c2ccccc2)cc1` (stereo not given), 4.14%.
On to `COc1ccc2cc(C(=O)O)n(CC(=O)c3ccccc3)c2c1`, for which the activation is -0.02%.
In the case of `CCn1c(CSc2nc(C)cc(C)n2)nnc1SCC(N)=O` it was -2.17%; in that of `CCC(=O)Nc1c(C)n[nH]c1C`, -1.11%.
On to `Cc1ccc(NS(=O)(=O)c2ccc(-c3coc(C)n3)cc2)c(C)c1`, for which the activation was 4.2%.
As to `Cc1cc(C)c(C#N)c(SCS(=O)c2ccc(C(C)(C)C)cc2)n1` (stereo not given), the activation was 4.18%.
The same measure for `CCn1nc(C(=O)NNC(=O)C2CSC3(C)CCC(=O)N23)c2ccccc2c1=O` (stereo not given): -1.32%; for `Cn1c2ccccc2c2cc(/C=C(\NC(=O)c3ccccc3)C(=O)NCC(=O)O)ccc21`: 1.03%; for `C=CCOc1ccc(/C=N/n2cncn2)cc1OC`: 7.58%.
In the case of `CCOc1ccc(NC(=O)CSc2ncnc3c2sc2ccccc23)cc1` it was 38.7%.
`COc1ccc(CCNC(=O)c2ccc(NC(=O)CC3SC(N4CCCCC4)=NC3=O)cc2)cc1OC` (stereo not given): the activation was -0.61%.
In the case of `CCc1c(C)sc(NC(=O)OC)c1C(=O)N1CCOCC1` it was 0.05%; in that of `O=c1[nH]c2c(c(=O)n1-c1ccccc1)CCO2`, -0.17%; in that of `COC(=O)c1ccc(C2C3=C(Nc4nnnn42)c2ccccc2OC3)cc1` (stereo not given), 1.48%.
In the case of `Nc1c(N(CCO)C(=O)C2CCCCC2)c(=O)[nH]c(=O)n1Cc1ccccc1` it was -4.4%.
Regarding `COC(=O)COc1ccc2c(=O)c(Oc3ccccc3Br)coc2c1`, the activation was 46.5% (active).
Turning to `O=C(c1ccc(CS(=O)Cc2ccccc2Cl)o1)N1CCN(c2ccccc2)CC1` (stereo not given), the activation was -8.64%.
`CCOc1ccccc1NC(=O)C1CCC(CNc2c(N3CCOCC3)c(=O)c2=O)CC1` (stereo not given): the activation was 0.11%.
The same measure for `Fc1ccc2c(c1)C(c1cccnc1)=NNC(c1cccs1)=N2`: -28.1%.
Take `Cc1cc(NC(=O)CCC(=O)N(CC(=O)NCC2CCCO2)c2ccccc2)no1` (stereo not given): the activation is -2.42%.
Regarding `O=C1CC[C@@H](COc2ccc3[nH]cc(-c4ccccc4)c3c2-c2ccccc2)N1`, the activation is 2.69%.
In the case of `CC(NC(=O)COc1ccc(-c2ccccc2)cc1)C1CCCO1` (stereo not given) it was 3.26%.
The same measure for `CS(=O)(=O)c1ccc2nc(NC(=O)c3ccc(N4CCCC4=O)cc3)sc2c1`: 62.2% (active).
The same measure for `C[C@H](NS(=O)(=O)c1ccc(Cl)cc1)C(=O)OCC(=O)N1CCOCC1`: 7.01%; for `CCCCS(=O)c1snnc1C` (stereo not given): 1.27%.
With `O=[N+]([O-])c1ccc(CN2CC(N3CC=CC3)CS2(=O)=O)cc1` (stereo not given), the activation was 0.5%.
As to `CC1(C)CC(=O)c2cnc3nc4ccccc4n3c2C1`, the activation was 1.08%.
The same measure for `CC1CCCC(N2CCN(C(=O)c3ccc(F)cc3)CC2)C1` (stereo not given): 5.28%; for `CC(C)(CNC(=O)Cc1ccc(Cl)cc1Cl)N1CCOCC1`: 1.34%; for `CC(=O)c1c(C)[nH]c(=S)c(C#N)c1-c1ccc(F)cc1`: 5.29%.
`Cc1ccc(C(=O)NCC(=O)NCc2cc(=O)n(C)c(=O)n2C)cc1`: the activation was 1.88%.
For `Cc1cc(=O)n2nc(N3CCC(C(=O)Nc4c(F)c(F)c(F)c(F)c4F)CC3)sc2n1`, the activation is 0.6%.
In the case of `CCC(=O)N1CCC(C)(C(=O)Nc2cc(OC)c(OC)c(OC)c2)C1` (stereo not given) it was 0.68%; in that of `CCCC(C(=O)N1CCOCC1)N1C(=O)C2C3C=CC(C3)C2C1=O` (stereo not given), 2.35%.
Consider `COc1ccc2occ(C(=O)c3ccc(N=C(C)N(C)C)cc3)c2c1`, for which the activation is -4.34%.
As to `c1coc(CCNc2ncnc3ccc(-c4ccc5c(c4)OCO5)cc23)c1`, the activation is 43.1% (active).
For the compound `Cc1oc2cc3oc(=O)ccc3cc2c1C`, the activation is -1.91%.
With `Cc1nc(-c2ccc(Cl)cc2)sc1C1(C)CC(c2ccccc2F)=NO1` (stereo not given), the activation is 2.63%.
In the case of `CCCc1cc(=O)[nH]c(SCC(=O)c2c(N)n(CC(C)C)c(=O)n(C)c2=O)n1` it was -6.69%.
In the case of `CN(C)/C(=N\OC(=O)c1ccccc1)c1nonc1N`, the activation is -2.63%.
In the case of `Cc1cc(C)nc(S/C=C/C(=O)c2ccccc2)n1` it was 43.5% (active).
Consider `C[C@@H](O)c1nc2ccccc2n1N`, for which the activation is 1.42%.
The same measure for `CN1C[C@]2(C=C3CCCCC3n3c(=O)n(-c4ccccc4)c(=O)n32)N=C1NC(=O)c1ccccc1` (stereo not given in full): -1.71%; for `CCCCOc1ccc(NC(=O)[C@@H]2CCCN2C(=O)C2CCN(S(=O)(=O)c3ccc(C)cc3)CC2)cc1`: 2.31%.
The same measure for `Cc1cccc(C(=O)Nc2ccccc2-c2nnn(CC(=O)Nc3ccc4c(c3)OCCO4)n2)c1`: -13.7%.
In the case of `CSCC[C@H](NC(=O)NC1CCCC1)C(=O)O` it was 0.42%.
On to `O=c1c2ccccc2c(-c2ccc(Br)cc2)nn1Cc1ccccc1`, for which the activation is 1.66%.
In the case of `CCc1ccc(Oc2coc3cc(O)ccc3c2=O)cc1` it was 9.73%.
In the case of `Nc1c(-c2cccc(Cl)c2)cnn1-c1cccc([N+](=O)[O-])c1` it was -2.54%; in that of `COc1cc(/C=C2/C(=O)ON=C2C)ccc1OCc1ccccc1F`, 51.8% (active).
As to `CC(=O)Nc1cc(-c2ccccc2N(C)C)cn2c(-c3ccc(F)c(Cl)c3)cnc12`, the activation is 3.6%.
In the case of `O=C1C=C(c2ccnc3cc(Cl)ccc23)C[C@@H](c2ccc3c(c2)OCO3)C1` it was 0.61%; in that of `CCOc1ccc2nc(Cl)c(C3CC(c4ccccc4)=NN3C(=O)c3cccs3)cc2c1` (stereo not given), 1.83%; in that of `CC(=O)c1ccc(S(=O)(=O)NC2CC(=O)N(c3ccc4c(c3)OCCO4)C2)cc1` (stereo not given), 4.47%.
For `COC(=O)[C@@H](NC(=O)Nc1cc(Cl)ccc1C)C(C)C`, the activation was 4.54%.
Take `CC(C)C[C@H](NC(=O)[C@@H]1O[C@H]1C(=O)O)C(=O)NCCCCN=C(N)N`: the activation is 2.77%.
The same measure for `CC12CN(NC(=O)c3ccc(Cl)cc3)C3(C#N)CC1CCC23C` (stereo not given): 0.43%; for `CCc1nc2c(OCc3cccc(OC)c3)cccn2c1N(C)C(=O)C(C)C`: -2.25%.
Turning to `COC(=O)c1cn(C)c2ccc(S(=O)(=O)N3CC(C)CC(C)C3)cc2c1=O` (stereo not given), the activation is -6.76%.
`Cc1cc(NC(=O)CS(=O)(=O)c2cn(C)c3ccccc23)no1`: the activation was 1.25%.
As for `Cc1nc(-c2ccc(Cl)cc2)sc1C1(C)CC(c2ccc(Br)cc2)=NO1` (stereo not given), the activation was -0.28%.
With `COc1ccc(NC(=S)SC)cc1OC`, the activation is 1.77%.
With `Cn1nc(C(F)(F)F)cc1-c1ccc(/C=C(\C#N)C(=O)c2cccc(C(F)(F)F)c2)s1`, the activation is 25.6%.
Take `Cc1ccsc1C(=O)NCCc1ccco1`: the activation was 5.29%.
Take `COC(=O)Cc1ccc(OC(=O)C2CCN(S(=O)(=O)c3ccc(OC)c(OC)c3)CC2)cc1`: the activation was 3.18%.
In the case of `NC(=O)C1=C[C@H](c2csc3ccccc23)C[C@H](OCc2ccc(CO)cc2)O1` it was -0.65%; in that of `COc1ccccc1CNC(=O)CSc1nc(=O)n(Cc2ccncc2)c2c1CCC2`, 2.8%.
The same measure for `O=C(O)CCSc1nnc(-c2ccccc2)n1-c1ccccc1`: 4.68%; for `CCOC(=O)c1cccc(NC(=O)C2CCCN(S(=O)(=O)c3cnc[nH]3)C2)c1` (stereo not given): 1.55%; for `Cc1noc(C)c1COc1cccc(C(=O)Nc2cccnc2)c1`: -4.16%.
In the case of `COc1ccc(CN2CC[C@H]3C=CC[C@@H](C(=O)N4CCOCC4)[C@H]3C2=O)cc1OC` it was 1.45%.
Regarding `CC(C)Oc1ccc(S(=O)(=O)N2CCOCC2)cc1NC(=O)C1CCCC1`, the activation is 0%.
Consider `O=C(CN1C(=O)c2ccc([N+](=O)[O-])cc2C1=O)Nc1nnc(C2CC2)s1`, for which the activation was 5.52%.
Take `CC(C)(C)C(=O)CCN1C(=O)C2(OCCO2)c2ccccc21`: the activation was 1.22%.
The same measure for `Cc1cccc(NC(=O)C2CCCN2S(=O)(=O)c2ccc(F)cc2)c1C` (stereo not given): 0.56%.
The same measure for `COc1cc(NC(=O)c2ccc(CNc3c(N4CCCC4)c(=O)c3=O)cc2)cc(OC)c1OC`: -2.1%; for `O=C1CCC(=O)N1CCOP1(=O)COc2ccccc2OC1`: 1.8%; for `Cc1nc(-c2ccc(Cl)cc2)sc1C(=O)CBr`: 49.9% (active).
Regarding `CC(C)CCSc1ncnc2c1oc1nc3c(cc12)COC(C)(C)C3`, the activation was -1.1%.
The same measure for `Cc1nc(Cl)c2oc3ccccc3c2n1`: 41.1% (active); for `O=C(Nc1ccon1)c1nc[nH]c1C(=O)NCc1ccccc1`: -0.12%.
As to `CCC(=O)Nc1ccc(-c2ccc(N3CCCCC3)nn2)cc1`, the activation was 1.98%.
The same measure for `CC1CN/C(=C\C(=O)c2ccc(Br)cc2)C(=O)N1` (stereo not given): 45.4% (active); for `CN1CCC(=NNC(=O)CN(c2cccc(Cl)c2)S(C)(=O)=O)CC1`: 0.89%.
For the compound `Cc1ccc(Cl)cc1NC(=O)COC(=O)C1CCCCC1`, the activation is 4.33%.
In the case of `O=C(c1ccc(F)c(S(=O)(=O)N2CCOCC2)c1)N(CCc1ccccc1)Cc1ccccc1` it was -3.51%; in that of `C#CCOc1ccc(/C=C2/C(=O)ON=C2C)cc1OCC`, 43.3% (active).
